# Bioassay records from PubChem BioAssay.
# Only some compounds are listed: those with a hit (about 8% of all), similar ones and a draw of the others.
# HCV inh: qHTS Assay for Inhibitors of Hepatitis C Virus (HCV); AID 651820, 2012; 340,000 compounds, 3.4% hits; Huh7.5.1 HCVcc-Cre infection, luciferase reporter, 44 h; Potency, µM (top dose mostly 41.8 µM), without a hit: at the highest dose activity change, negative = inhibition, actives largely listed as inhibitors; active means well fitted inhibition curve with a large enough effect; inconclusive means small, poorly fitted or top-dose-only effect, or another doubt; inactive means no such curve, though single readings can be large or run the other way; further: potency means the concentration at half of the fitted maximal effect; on the % scale 0 is the no-effect control and ±100 the full control effect
#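 Cells (1,000/well) were plated 4 h before compound, then infected with HCVcc-Cre virus (~0.5 moi). After 44 h further culture, infection was read as luciferase luminescence following a 15 min substrate incubation at room temperature.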
# Lassa entry inh: qHTS for Inhibitors of binding or entry into cells for Lassa Virus | Lassa virus pseudotype entry inhibition, cell reporter | Potency, µM (highest dose often 37.9 µM), for inactives: at the highest dose activity change, negative = inhibition, hits mostly inhibitors | 300,000 compounds, 1.2% hits | AID 540256, 2011; calls by dose curve; tested in HEK293 cells; further: potency means the concentration at half of the fitted maximal effect; on the % scale 0 is the no-effect control and ±100 the full control effect; nearly all actives have a fitted effect of over 50% in size
# Marburg entry inh: qHTS for inhibitors of binding or entry into cells for Marburg Virus. Marburg virus pseudotyped entry inhibition, cell reporter. Potency, µM (titrated, usually from 37.8 µM), inactives show at the top dose activity change, negative = inhibition, usual class: inhibitors. 300,000 compounds, 1.8% hits. AID 540276, 2011; calls by dose curve; tested in HEK293 cells; further: potency means the concentration at half of the fitted maximal effect; on the % scale 0 is the no-effect control and ±100 the full control effect
# FMDV antiviral: High Throughput Screening for Foot and Mouth Disease Virus Antivirals; Potency, µM (series often up to 57.9 µM), inactives show top-dose activity change, negative = inhibition, usual class: inhibitors; 410,000 compounds, 1.2% hits; FMDV antiviral cell-based qHTS; calls by dose curve; tested in HEK293T cells; further: read-out not given here; potency means the concentration at half of the fitted maximal effect; on the % scale 0 is the no-effect control and ±100 the full control effect; nearly all actives have a fitted effect of over 45% in size
# HCMV inh: qHTS Assay for inhibitors of the human cytomegalovirus (HCMV) | 410,000 compounds, 4.5% hits | HFF cells, HCMV-luciferase reporter, 72 h; active compounds read low | activity change, negative = inhibition, % at 57.5 µM; in the data active means activity change below about -60%; inconclusive means no clear call, values can overlap the other calls; inactive means above about -39%; further: on the % scale 0 is the no-effect control and ±100 the full control effect
#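 Steps: HFFs plated, 16 h 37C; compounds added; HCMV-luciferase added to MOI 1 PFU/cell; 72 h 37C; OneGlo reagent, 5 min room temperature; luminescence read, normalized to controls.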
# SARS PLpro yeast: qHTS of Yeast-based Assay for SARS-CoV PLP; AID 485353, 2010; S. cerevisiae expressing SARS-CoV PLpro, growth rescue; 330,000 compounds, 0.19% hits; Potency, µM (doses to about 32.9 µM), for the others: top-dose activity, positive = growth rescue, most hits filed as activators; calls by dose curve; further: potency means the concentration at half of the fitted maximal effect; 0% is about no effect; nearly all actives have a fitted effect of over 55% in size
# Numbers without * were called inactive; ? = inconclusive; / = no result given; [ ] = dose if it differs, or a comment.
SMILES,HCV inh,Lassa entry inh,Marburg entry inh,FMDV antiviral,HCMV inh,SARS PLpro yeast
O=C(Nc1ccc(Nc2ccncc2)cc1)c1ccc([N+](=O)[O-])cc1,11µM*,/,/,?,-90*,1%
COc1ccc(-c2nc(CN3CCN(c4ccccc4OC)CC3)c(C)o2)cc1,?,-23%,?,28µM*,?,0%
CS(=O)(=O)N1CCN(C(=O)C2c3ccccc3Oc3ccccc32)CC1,1%,17%,2%,-7%,54,-2%
Nc1nc(CCl)nc(Nc2cccc3ccccc23)n1,0.56µM*,/,/,?,-98*,0%
CCCCNCCOCCSc1ccc(Cl)cc1,7.9µM*,-18%,?,-16%,11,1%
Cc1ccc(-c2nc(CS(=O)(=O)CC(=O)NCCCN(Cc3ccccc3)C(C)C)c(C)o2)cc1,10µM*,/,/,-24%,62,6%
Cc1ccc(C2C=C(c3ccc(Cl)cc3)Nc3nc(NC(=O)c4ccco4)nn32)cc1 (stereo not given),/,-18%[46.1 µM],?,?,-62*,/
COc1ccc(NC(=O)CN(C)C(=O)C(Sc2ccccc2)c2ccccc2)cc1 (stereo not given),?,/,/,-28%,-72*,11%
O=C(CNC(=O)c1cccc(S(=O)(=O)N2CCc3ccccc32)c1)Nc1ccccc1Br,?,?,?,52%,-83*,/
O=C(O)c1ccc2c(c1)C(=O)N([C@H](Cc1ccccc1)C(=O)O)C2=O,/,/,/,/,/,4%
CC1Sc2ccc(S(=O)(=O)N(C)Cc3ccccc3)cc2NC1=O (stereo not given),?,?,-1%[46.1 µM],28µM*,?,-5%
CN1CCN(c2ccc(Cl)cc2NC(=O)c2cccc(S(=O)(=O)N(C)C)c2)CC1,?,0%,?,/,-2,-4%
COc1ccc(/C=C2/CCCC(CN(C)C)C2=O)cc1 (stereo not given),?,-13%,-16%,-13%,16,/
CC(=O)c1ccc(Nc2nc(-c3ccccc3)nc3ccccc23)cc1,?,-1%[46.1 µM],-6%[46.1 µM],-27%,13,/
Cc1cc(C)cc(NS(=O)(=O)c2ccc(-c3cnc(C4CC4)o3)cc2)c1,5%,/,/,-9%,?,-3%
CC(C)(C)c1ccc(Oc2ccc(NC(=O)c3ccco3)cn2)cc1,7.9µM*,/,/,?,-103*,-3%
CN(C(=O)c1cc(COc2ccc(F)cc2Cl)on1)C1CCOC1 (stereo not given),/,/,/,-3%,?,/
CN1OC[C@@H]2CN[C@H](c3ccc(-c4ccc(C#N)cc4)cc3)C[C@@H]21,/,/,/,25%,57,/
CCOc1ccc(OC(=O)c2c(-c3ccccc3Cl)noc2C)cc1,/,-12%[46.1 µM],/,40µM*,-24,/
CCCCOc1ccccc1NC(=O)c1ccco1,?,?,?,-6%,-4,-12%
COc1ccc(C(=O)NC(=S)NNC(=O)c2ccc3ccccc3n2)cc1,11µM*,?,?,-29%,-97*,0%
CCCCNc1ncnc2c1cnn2-c1ccccc1,?,?,10µM*,1%,104,-8%
COc1ccccc1CCNc1ncnc2sc(C(=O)N3CCCCC3)c(C)c12,/,/,/,-28%,/,/
O=C(O)c1ccccc1-c1ccc([N+](=O)[O-])cc1Cl,/,/,/,-21%,-13,/
COc1ccc2[nH]c3c(c2c1)CCN1C(=O)N([C@@H](C)C(=O)NCc2ccccc2)C(=O)[C@]31C,-24%,/,/,-1%,14,5%
O=C(O)c1cnnc2ccccc12,-9%,10%[46.1 µM],-4%[46.1 µM],6%,1,/
CC12CC(c3ccccc3O1)N(C(=O)c1ccco1)C(=S)N2c1ccc(F)cc1 (stereo not given),2.8µM*,?,?,0%,59,-10%
COC(=O)c1ccc(COc2ccc(-c3nn[nH]n3)cc2)cc1,7%,-19%,15%,13%,-107*,-4%
COc1ccc(C(=O)/C(C#N)=N/Nc2ccc([N+](=O)[O-])cc2)cc1,1.6µM*,/,/,?,-114*,-1%
